Data taken from PubChem BioAssay AID1159580 (chemical genetic matrix, 2015).
Among all 5,500 compounds or so, about 2,000 (36%) were called active. Another 18% or so got no clear call; they are omitted. No stated cut-off is given here; in the data, active means normalized growth mostly below about 0.91 (no sharp cut-off); inconclusive means no clear call, values can overlap the other calls; inactive means mostly above about 0.92. The list shows a part of the results.

Assay: chemical genetic growth profiling, strain panel (AID 1159580);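 further: tested at 20 µM; growth read once vehicle control cultures reached saturation at 30 °C; 1 = growth at the plate median or of vehicle wells; lower values mean less growth of the strain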
Conditions: S. cerevisiae deletion strains, growth OD
[1] = locus YAL021C, strain ccr4, active compounds read low
[2] = locus YAL026C, strain drs2, active compounds read low
[3] = locus YAL030W, strain snc1, active compounds read low
[4] = locus YBL061C, strain skt5, active compounds read low
[5] = locus YBR009C, strain hhf1, active compounds read low
[6] = locus YBR023C, strain chs3, active compounds read low
[7] = locus YBR171W, strain sec66, active compounds read low
[8] = locus YBR231C, strain swc5, active compounds read low
[9] = locus YBR279W, strain paf1, active compounds read low
[10] = locus YCL011C, strain gbp2, active compounds read low
[11] = locus YCL016C, strain dcc1, active compounds read low
[12] = locus YCL061C, strain MRC1, active compounds read low
[13] = locus YCL069W, strain vba3, active compounds read low
[14] = locus YCR088W, strain abp1, active compounds read low
[15] = locus YDL005C, strain med2, active compounds read low
[16] = locus YDL040C, strain nat1, active compounds read low
[17] = locus YDR001C, strain nth1, active compounds read low
[18] = locus YDR069C, strain doa4, active compounds read low
[19] = locus YDR137W, strain rgp1, active compounds read low
[20] = locus YDR159W, strain sac3, active compounds read low
[21] = locus YDR297W, strain sur2, active compounds read low
[22] = locus YDR334W, strain swr1, active compounds read low
[23] = locus YDR335W, strain msn5, active compounds read low
[24] = locus YDR392W, strain spt3, active compounds read low
[25] = locus YEL003W, strain gim4, active compounds read low
[26] = locus YEL037C, strain rad23, active compounds read low
[27] = locus YEL061C, strain CIN8 (second series), active compounds read low
[28] = locus YER015W, strain faa2, active compounds read low
[29] = locus YER016W, strain bim1, active compounds read low
[30] = locus YER111C, strain swi4, active compounds read low
[31] = locus YER155C, strain BEM2 (second series), active compounds read low
[32] = locus YFR010W, strain ubp6, active compounds read low
[33] = locus YGL167C, strain pmr1, active compounds read low
[34] = locus YGL173C, strain kem1, active compounds read low
[35] = locus YGL227W, strain vid30, active compounds read low
[36] = locus YGL240W, strain doc1, active compounds read low
[37] = locus YGL253W, strain hxk2, active compounds read low
[38] = locus YHR013C, strain ard1, active compounds read low
[39] = locus YHR027C, strain rpn1, active compounds read low
[40] = locus YHR030C, strain SLT2, active compounds read low
[41] = locus YHR079C, strain IRE1, active compounds read low
[42] = locus YHR142W, strain chs7, active compounds read low
[43] = locus YJL092W, strain hpr5, active compounds read low
[44] = locus YJL095W, strain BCK1 (second series), active compounds read low
[45] = locus YJL095W, strain BCK1, active compounds read low
[46] = locus YJL115W, strain asf1, active compounds read low
[47] = locus YJL129C, strain trk1, active compounds read low
[48] = locus YJL154C, strain vps35, active compounds read low
[49] = locus YJL164C, strain tpk1, active compounds read low
[50] = locus YJL166W, strain qcr8, active compounds read low
[51] = locus YJL187C, strain SWE1, active compounds read low
[52] = locus YJR066W, strain TOR1, active compounds read low
[53] = locus YKL160W, strain elf1, active compounds read low
[54] = locus YKR026C, strain gcn3, active compounds read low
[55] = locus YKR091W, strain srl3, active compounds read low
[56] = locus YLL001W, strain dnm1, active compounds read low
[57] = locus YLL026W, active compounds read low
[58] = locus YLL041C, strain sdh2, active compounds read low
[59] = locus YLR027C, strain aat2, active compounds read low
[60] = locus YLR113W, strain HOG1, active compounds read low
[61] = locus YLR221C, strain rsa3, active compounds read low
[62] = locus YLR258W, strain gsy2, active compounds read low
[63] = locus YLR262C, strain YPT6 (second series), active compounds read low
[64] = locus YLR320W, strain mms22, active compounds read low
[65] = locus YLR342W, strain FKS1, active compounds read low
[66] = locus YLR357W, strain rsc2, active compounds read low
[67] = locus YLR370C, strain arc18, active compounds read low
[68] = locus YLR384C, strain iki3, active compounds read low
[69] = locus YML120C, strain ndi1, active compounds read low
[70] = locus YMR058W, strain fet3, active compounds read low
[71] = locus YMR125W, strain sto1, active compounds read low
[72] = locus YMR129W, active compounds read low
[73] = locus YMR205C, strain PFK2, active compounds read low
[74] = locus YMR231W, strain pep5, active compounds read low
[75] = locus YNL071W, strain lat1, active compounds read low
[76] = locus YNL183C, strain NPR1, active compounds read low
[77] = locus YNL209W, strain ssb2, active compounds read low
[78] = locus YNL248C, strain rpa49, active compounds read low
[79] = locus YNL322C, strain KRE1 (second series), active compounds read low
[80] = locus YNR049C, strain mso1, active compounds read low
[81] = locus YOR001W, strain rrp6, active compounds read low
[82] = locus YOR070C, strain gyp1, active compounds read low
[83] = locus YOR080W, strain dia2, active compounds read low
[84] = locus YOR083W, strain WHI5, active compounds read low
[85] = locus YOR106W, strain vam3, active compounds read low
[86] = locus YOR231W, strain MKK1, active compounds read low
[87] = locus YOR265W, strain rbl2, active compounds read low
[88] = locus YOR270C, strain vph1, active compounds read low
[89] = locus YOR290C, strain snf2, active compounds read low
[90] = locus YPL051W, strain arl3, active compounds read low
[91] = locus YPL078C, strain atp4, active compounds read low
[92] = locus YPL106C, strain sse1, active compounds read low
[93] = locus YPL240C, strain hsp82, active compounds read low
[94] = locus YPL256C, strain CLN2, active compounds read low

Measured: normalized growth

O=C(NC1CCCCC1)NC1CCCCC1
inactive: [1] 0.987 | [2] 0.995 | [3] 0.976 | [4] 0.976 | [5] 0.998 | [6] 0.976 | [7] 0.977 | [8] 0.981 | [9] 0.981 | [10] 0.973 | [11] 0.97 | [12] 0.983 | [13] 0.978 | [14] 0.973 | [15] 0.981 | [16] 0.981 | [17] 0.972 | [18] 0.979 | [19] 0.964 | [20] 0.995 | locus YDR195W, strain ref2 0.958 | [21] 0.971 | [22] 0.961 | [23] 0.98 | [24] 0.918 | [25] 0.983 | [26] 0.977 | [27] 0.982 | [28] 0.99 | [29] 0.981 | [30] 0.96 | [31] 0.971 | [32] 0.988 | [33] 0.976 | [34] 0.98 | [35] 0.972 | [36] 0.986 | [37] 0.99 | [38] 0.97 | [39] 1 | [40] 1.08 | [41] 1.07 | [42] 0.956 | [43] 0.981 | [44] 0.973 | [45] 1.07 | [46] 0.969 | [47] 0.953 | [48] 0.972 | [49] 0.995 | [50] 0.985 | [51] 0.979 | [52] 1.01 | [53] 0.977 | [54] 0.972 | [55] 0.977 | [56] 0.966 | [57] 0.981 | [58] 0.982 | [59] 0.991 | [60] 1.03 | [61] 0.976 | [62] 0.972 | [63] 0.96 | [64] 0.974 | [65] 0.975 | [66] 0.977 | [67] 0.983 | [68] 0.951 | [69] 0.969 | [70] 0.987 | [71] 0.96 | [72] 0.977 | [73] 0.969 | [74] 0.978 | [75] 0.985 | [76] 1 | [77] 0.974 | [78] 0.98 | [79] 0.962 | [80] 0.978 | [81] 0.995 | [82] 0.97 | [83] 0.971 | [84] 0.971 | [85] 0.983 | [86] 1.04 | [87] 0.979 | [88] 0.905 | [89] 0.953 | [90] 0.983 | [91] 0.981 | [92] 0.951 | [93] 0.98 | [94] 1.08

NCCNCCNCCN
inactive: [1] 0.984 | [2] 1.01 | [3] 0.998 | [4] 1 | [5] 1.01 | [6] 1.01 | [7] 1 | [8] 0.992 | [9] 0.999 | [10] 0.992 | [11] 1 | [12] 0.986 | [13] 0.995 | [14] 1 | [15] 1.01 | [16] 1 | [17] 0.99 | [18] 1 | [19] 1 | [20] 0.996 | locus YDR195W, strain ref2 0.982 | [21] 0.995 | [22] 1 | [23] 0.998 | [24] 1.01 | [25] 0.999 | [26] 0.994 | [27] 0.998 | [28] 0.991 | [29] 1 | [30] 1 | [31] 1.04 | [32] 0.998 | [33] 0.998 | [34] 1.01 | [35] 1 | [36] 1.02 | [37] 0.994 | [38] 1 | [39] 1 | [40] 1.02 | [41] 1.02 | [42] 0.961 | [43] 0.999 | [44] 0.995 | [45] 0.989 | [46] 1.01 | [47] 0.991 | [48] 1 | [49] 0.997 | [50] 0.994 | [51] 1 | [52] 0.955 | [53] 0.987 | [54] 0.993 | [55] 0.991 | [56] 0.997 | [57] 1.01 | [58] 0.997 | [59] 1 | [60] 0.976 | [61] 0.984 | [62] 1.01 | [63] 0.985 | [64] 1 | [65] 1 | [66] 1.02 | [67] 0.995 | [68] 0.999 | [69] 0.991 | [70] 1 | [71] 1.01 | [72] 0.997 | [73] 1.02 | [74] 1 | [75] 1.01 | [76] 0.946 | [77] 0.998 | [78] 0.975 | [79] 1 | [80] 0.993 | [81] 0.988 | [82] 1 | [83] 1 | [84] 0.985 | [85] 0.986 | [86] 0.995 | [87] 0.996 | [88] 0.937 | [89] 1 | [90] 0.997 | [91] 0.992 | [92] 1.02 | [93] 0.977 | [94] 1.01
